Values without a mark were called inactive. Results filed as inconclusive are left out. A call without a number means that no potency is given here. Calls of active or inactive are those of the source. Unless noted, the call rests on the fitted dose curve; in most records, active means well fitted curve in the direction sought with a large enough effect in the repeat runs; inconclusive means weak or mixed curves; inactive means no such curve, though single readings can be large; an effect the other way counts as inactive or inconclusive.
Experiments:
[1] = qHTS assay for small molecules that induce genotoxicity in human embryonic kidney cells expressing luciferase-tagged ATAD5 (AID 651632); further: nearly all actives have a fitted effect of over 15% in size; further: potency means the concentration at half of the fitted maximal effect
Procedure, shortened: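 ATAD5-luc HEK293T, 2,000 cells/well; cpd or DMSO pin-transferred; 16 hr, 37C/5% CO2; Amplite 30 min RT; luminescence.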

[2] = qHTS assay for small molecule agonists of the p53 signaling pathway - cell viability (AID 651633; calls by dose curve;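 further: p53RE-bla HCT reporter cells with a stable beta-lactamase p53 reporter; series mostly up to about 83 µM; nearly all actives have a fitted effect of over 30% in size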)
Procedure, shortened: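 p53RE-bla cells were treated with compound for 16 hours at 37 C. Cytotoxicity was then measured as CellTiter-Glo luminescence after 30 min at room temperature.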

[3] = qHTS assay for small molecules that induce genotoxicity in human embryonic kidney cells expressing luciferase-tagged ATAD5 - cell viability (AID 651634; calls by dose curve; further: nearly all actives have a fitted effect of over 25% in size; further: potency means the concentration at half of the fitted maximal effect)
Procedure, shortened: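 Fluorescence from CellTiter-Fluor, reporting protease activity within live cells, served as the viability read-out. HEK293T cells carrying luciferase-tagged ATAD5 had been treated with compound for 15.5 hr at 37C.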

[4] = qHTS assay for small molecule disruptors of the mitochondrial membrane potential - cell viability (AID 720634; calls by dose curve;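 further: human HepG2 liver cancer cells; series mostly up to about 83 µM; nearly all actives have a fitted effect of over 20% in size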)
Procedure, shortened: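 Cells: HepG2, 2,000/well, attached overnight. Compound 1 hr, 37 C/5% CO2. +m-MPI dye, +CellTiter-Glo 30 min RT. Readout: luminescence (ATP).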

[5] = qHTS assay for small molecule disruptors of the mitochondrial membrane potential (AID 720635); further: potency means the concentration at half of the fitted maximal effect
Procedure, shortened: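 HepG2 cells exposed to compound 1 hr at 37C, then Mito-MPS dye 30 min. Ratio read of aggregate (540/590 nm) versus monomer (490/535 nm) fluorescence.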

[6] = qHTS assay to test for compound auto fluorescence at 590 nm (red) in HepG2 cells (AID 720674)
Procedure, shortened: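 Fluorescence at 590 nm emission following 540 nm excitation was recorded from HepG2 wells one hour after compound transfer, with DMSO-only wells as vehicle and Rose Bengal sodium equivalency as the scale.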

[7] = qHTS assay to test for compound auto fluorescence at 535 nm (green) in HepG2 cells (AID 720675)
[8] = qHTS assay to test for compound auto fluorescence at 460 nm (blue) in HEK293 cells (AID 720678)
Procedure, shortened: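 Triamterene serves as the blue fluorophore standard. Compound signal at 405/460 nm is read in HEK293 wells (2,000 cells, 10% dialyzed FBS) after overnight treatment at 37C.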

[9] = qHTS assay to test for compound auto fluorescence at 590 nm (red) in HEK293 cells (AID 720679)
Procedure, shortened: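 We plated HEK293 cells in 10% dialyzed FBS medium, let them adhere for 4-5 hr, then added 23 nL compound. Overnight at 37C and 5% CO2 preceded fluorescence measurement at 540/590nm.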

[10] = qHTS assay to test for compound auto fluorescence at 535 nm (green) in HEK293 cells (AID 720680)
[11] = qHTS assay to test for compound auto fluorescence at 590 nm (red) in HEK293 cell free culture (AID 720683)
Procedure, shortened: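 Cell-free wells of DMEM with 10% FBS received compound, and intrinsic fluorescence was read at excitation/emission 540/590 nm. Values expressed as equivalence to Rose Bengal sodium.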

[12] = qHTS assay to test for compound auto fluorescence at 590 nm (red) in HepG2 cell free culture (AID 720684)
Procedure, shortened: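 Compounds are added to culture medium (MEM, 10% FBS) lacking cells, then fluorescence is read at excitation 540 nm, emission 590 nm, with Rose Bengal sodium as the equivalency standard.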

[13] = qHTS assay to test for compound auto fluorescence at 460 nm (blue) in HepG2 cell free culture (AID 720685)
Procedure, shortened: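 Compound (23 nL) or DMSO pinned into cell-free MEM with 10% FBS; blue fluorescence read at 405/460 nm excitation/emission, expressed as auto-fluorescence equivalency to triamterene.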

[14] = qHTS assay to test for compound auto fluorescence at 535 nm (green) in HepG2 cell free culture (AID 720686)
[15] = qHTS assay to test for compound auto fluorescence at 460 nm (blue) in HepG2 cells (AID 720687)
Procedure, shortened: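 HepG2 cells in MEM with 10% FBS, attached overnight at 37 C, were exposed to compound or DMSO for 1 hr at 37 C, 5% CO2. Blue fluorescence was read at 405/460 nm, with triamterene as reference fluorophore.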

[16] = biological target: Glucocorticoid receptor (Homo sapiens) (UniProt P04150); assay: qHTS assay to identify small molecule agonists of the glucocorticoid receptor (GR) signaling pathway (AID 720691; active means well fitted activation curve with a large enough effect in the signal ratio in the repeat runs, not every such curve was filed as active; the % refers to the signal ratio)
Procedure, shortened: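 Fluorescence intensity from LiveBLAzer B/G FRET substrate (2 h, room temperature) reports beta-lactamase expression driven by the glucocorticoid response element in GR-bla HeLa cells after 18 h compound exposure at 37 C.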

[17] = biological target: Glucocorticoid receptor (Homo sapiens) (UniProt P04150); assay: qHTS assay to identify small molecule antagonists of the glucocorticoid receptor (GR) signaling pathway (AID 720692; active means well fitted inhibition curve with a large enough effect in the signal ratio in the repeat runs, not every such curve was filed as active; the % refers to the signal ratio)
Procedure, shortened: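 HeLa GR-bla cells; cmpd + dex 5 nM final, 18 h 37 C; LiveBLAzer B/G FRET substrate 2 h RT; fluorescence intensity read. Antagonist mode, qHTS.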

[18] = qHTS assay to test for compound auto fluorescence at 460 nm (blue) in HEK293 cell free culture (AID 720681)
Procedure, shortened: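 Compounds were added to cell-free DMEM with 10% FBS and fluorescence read directly. The blue channel used 405 nm excitation and 460 nm emission, with triamterene as the reference fluorophore.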

[19] = qHTS assay to test for compound auto fluorescence at 535 nm (green) in HEK293 cell free culture (AID 720682)
Procedure, shortened: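 Intrinsic compound fluorescence is measured in culture medium containing 10% FBS, with excitation at 485 nm and detection at 535 nm, referenced to fluorescein.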

Chain of Glucocorticoid receptor (Homo sapiens) (P04150 whole entry, looked up): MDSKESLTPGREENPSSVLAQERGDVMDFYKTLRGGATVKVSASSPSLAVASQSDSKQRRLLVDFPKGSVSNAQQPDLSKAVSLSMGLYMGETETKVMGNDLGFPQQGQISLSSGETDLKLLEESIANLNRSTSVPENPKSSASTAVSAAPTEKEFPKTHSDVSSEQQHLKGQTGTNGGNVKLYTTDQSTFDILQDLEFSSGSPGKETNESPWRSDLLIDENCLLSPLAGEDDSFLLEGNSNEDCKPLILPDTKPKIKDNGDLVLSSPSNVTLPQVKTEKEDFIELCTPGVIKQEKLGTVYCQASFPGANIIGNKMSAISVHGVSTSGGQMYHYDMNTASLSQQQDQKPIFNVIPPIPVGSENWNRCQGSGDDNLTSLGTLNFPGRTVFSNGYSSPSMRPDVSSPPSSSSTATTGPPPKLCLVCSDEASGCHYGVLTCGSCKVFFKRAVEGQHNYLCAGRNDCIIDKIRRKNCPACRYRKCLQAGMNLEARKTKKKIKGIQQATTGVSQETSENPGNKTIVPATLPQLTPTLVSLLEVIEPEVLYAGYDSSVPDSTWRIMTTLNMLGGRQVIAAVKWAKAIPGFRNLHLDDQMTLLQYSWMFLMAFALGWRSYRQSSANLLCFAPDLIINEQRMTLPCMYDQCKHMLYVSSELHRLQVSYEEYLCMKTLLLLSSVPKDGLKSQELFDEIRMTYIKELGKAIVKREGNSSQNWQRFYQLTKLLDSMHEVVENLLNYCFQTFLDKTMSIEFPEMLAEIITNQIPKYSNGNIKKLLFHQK

| Compound | Potency [1] | Potency [2] | Potency [3] | Potency [4] | Potency [5] | outcome [6] | outcome [7] | outcome [8] | outcome [9] | outcome [10] | outcome [11] | outcome [12] | outcome [13] | outcome [14] | outcome [15] | Potency [16] | Potency [17] | outcome [18] | outcome [19] |
| --- | --- | --- | --- | --- | --- | --- | --- | --- | --- | --- | --- | --- | --- | --- | --- | --- | --- | --- | --- |
| CN1CCC[C@@H]1Cc1c[nH]c2ccc(CCS(=O)(=O)c3ccccc3)cc12 | inactive | inactive | inactive | inactive | inactive | inactive | inactive | inactive | inactive | inactive | inactive | inactive | inactive | inactive | inactive | – | – | – | – |
| CCCCC(CC)COC(=O)COc1cc(Cl)c(Cl)cc1Cl (stereo unspecified) | inactive | inactive | inactive | inactive | – | – | inactive | – | inactive | inactive | inactive | inactive | inactive | inactive | inactive | inactive | inactive | – | – |
| Cc1cc2c(s1)Nc1ccccc1N=C2N1CCN(C)CC1 | inactive | inactive | – | inactive | inactive | inactive | inactive | – | inactive | inactive | inactive | inactive | inactive | inactive | inactive | inactive | inactive | inactive | inactive |
| CCNCCO | inactive | inactive | – | inactive | inactive | inactive | inactive | inactive | inactive | inactive | inactive | inactive | inactive | inactive | – | inactive | inactive | inactive | – |
| CC(C)C[C@H](NC(=O)OCC1c2ccccc2-c2ccccc21)C(=O)O | 12.2 µM (active) | inactive | inactive | inactive | – | inactive | inactive | inactive | inactive | inactive | inactive | inactive | inactive | inactive | inactive | – | inactive | – | inactive |
| CCOc1ccc(NC(N)=O)cc1 | inactive | inactive | inactive | inactive | – | – | inactive | inactive | inactive | inactive | inactive | inactive | inactive | inactive | inactive | – | inactive | inactive | – |
| CCOc1ccc(NS(=O)(=O)c2ccc(N)cc2)nn1 | inactive | inactive | inactive | inactive | inactive | inactive | inactive | inactive | inactive | inactive | inactive | inactive | inactive | inactive | inactive | inactive | inactive | inactive | inactive |
| CN(C)CCOc1ccccc1Cc1ccccc1 | inactive | inactive | inactive | inactive | 2.66 µM (active) | – | inactive | – | inactive | inactive | inactive | inactive | inactive | inactive | inactive | – | – | inactive | inactive |
| NS(=O)(=O)c1cc(-c2nn[nH]n2)c(NCc2cccs2)cc1Cl | inactive | inactive | inactive | inactive | – | inactive | inactive | inactive | inactive | inactive | inactive | inactive | inactive | inactive | inactive | inactive | inactive | inactive | inactive |
| CC1CN(c2ccccc2)NC1=O (stereo unspecified) | inactive | inactive | – | inactive | – | inactive | inactive | inactive | inactive | inactive | inactive | inactive | inactive | inactive | inactive | inactive | – | inactive | inactive |
| CC(=O)OC1C2(C)CCC(C2)C1(C)C (stereo unspecified) | inactive | inactive | – | inactive | inactive | inactive | inactive | – | inactive | inactive | inactive | inactive | inactive | inactive | – | inactive | – | – | inactive |
| CC1(C)C(=O)N(Cl)C(=O)N1Br | inactive | inactive | inactive | inactive | – | inactive | inactive | inactive | inactive | inactive | inactive | inactive | inactive | inactive | – | inactive | inactive | inactive | – |
| CC1=NN(c2cc(Cl)c(S(=O)(=O)O)cc2Cl)C(=O)C1N=Nc1ccc(S(=O)(=O)O)cc1 (stereo unspecified) | inactive | inactive | – | inactive | inactive | inactive | inactive | inactive | inactive | inactive | inactive | inactive | inactive | inactive | – | – | – | – | inactive |
| CC(C)=CCCC(C)CCOC=O (stereo unspecified) | inactive | inactive | 54.5 µM (active) | – | – | inactive | inactive | inactive | inactive | inactive | inactive | inactive | inactive | inactive | inactive | – | inactive | inactive | inactive |

Source: PubChem BioAssay (Tox21)
